# Test results taken from PubChem BioAssay (NCI).
# The panel holds about 83,000 compounds, 20% with a hit somewhere; the sample as a whole holds those more often.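 Negative percent growth values reflect cell death: -40 means 40% of the cells present at the start died, and -100 means all died.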 A number with no mark means an inactive call. The source made the active and inactive calls. Rule for the calls: active = growth percent below 10; inactive = the rest.
# Test system: OVCAR-3 ovarian
# Assay: NCI-60 one-dose screen, 48 h (100 = growth as untreated, 0 = no growth, -100 = all killed)
# Details: 10 µM unless noted
row,Compound,growth
1,CCOC(=O)c1c2c(c(C)n1Cc1ccc(OC)cc1)-c1nc(N)ncc1CC2,104%
2,Cc1cc2cn3c4cccnc4[nH]c(=O)c3c2cc1C,29.5%
3,COc1cc2c(c(OC)c1OC)CCc1cnoc1-2,116%
4,C=C(C)[C@H]1CC/C(C)=C/CC[C@]2(C)O[C@H]2CC/C(C=O)=C\C1O (some centres not stated),124%
5,Nc1nc(Cl)c2[nH]cnc2n1,125%
6,O=C(Nc1ncc([N+](=O)[O-])s1)c1cccc([N+](=O)[O-])c1,21.3%
7,Cc1ccc([N+](=O)[O-])cc1NC(=O)Nc1cccc(F)c1,51.8%
8,COc1ccc(/C(=C2\O[C@@H]([C@H](O)CO)[C@H]3OC(C)(C)O[C@@H]23)c2cc(OC)c(OC)c(OC)c2)cc1O,97.4%
9,CCC(c1ccccc1)c1noc(CCN(CC)CC)n1 (configuration not stated),115%
10,O=C(Nc1ccc(Nc2ccncc2)cc1)c1ccc(Nc2ccnc3ccc([N+](=O)[O-])cc23)cc1[N+](=O)[O-],98.1%
11,CCOC(=O)c1c2c(c(C)n1Cc1ccccc1)-c1nc(N)ncc1CC2,125%
12,Nc1ncc(-c2cnn(C3CCNCC3)c2)cc1-c1nc2cc(Cl)ccc2o1,-100% (active)
13,CCC(CCC(C)C1CCC2C3CC=C4CC(O)CCC4(C)C3CCC12C)C(C)C (configuration not stated) (tested in a mixture with another compound),103%
14,CCOC(=O)c1c(C)nc(C)c(C(=O)OCC)c1-c1cccnc1,115%

# Test system: HS 578T breast
# Assay: as above
# Details: 10 µM unless noted
row,Compound,growth
1,CC1=NN(c2ccccc2Cl)C(=O)/C1=C\c1cn(S(=O)(=O)c2ccc(C)cc2)c2ccccc12,116%
2,O=c1c(O)cccn1CCCNCCCN(CCCn1cccc(O)c1=O)CCCn1cccc(O)c1=O,120%
3,O=C1OCC/C1=C\OCCCO/C=C1\CCOC1=O,112%
4,O=C(Nc1cccc2ccccc12)c1cc2c(cc1Br)OCO2,125%
5,Cn1[nH]cc(/C=N/C(N)=O)c1=O,109%
6,CN1CCCC1c1cccnc1 (configuration not stated),112%
7,O=C1NC(=O)/C(=C\c2ccccc2)C2=C1CCCC2,35.2%
8,C[C@]12CC[C@@H]3c4ccc(O)c([N+](=O)[O-])c4CC[C@H]3[C@@H]1CC[C@@H]2NS(=O)(=O)c1ccc(C(F)(F)F)cc1,52.7%
9,O=C(Oc1ccc[nH]c1=O)c1cccc(Cl)c1,154%
10,COc1ccc(Cn2cc3c(c2-c2ccccc2)CCc2cncnc2-3)cc1,63.2%
11,C[n+]1ccc(Nc2ccc(NC(=O)c3ccc(Nc4cc[n+](C)c5ccc(N)cc45)cc3)cc2)cc1,108%
12,Cc1cc2c(cc1[N+](=O)[O-])NC(CNC(C)C)CC2 (configuration not stated),124%
13,CC(=O)Oc1c(C)c(OC(C)=O)c2c(c1C(C)=O)OC1CC(=O)C(C(C)=O)=C(O)C21C (configuration not stated),109%
14,CCOC(=O)c1c2c(c(C)n1Cc1ccc(OC)cc1)-c1nc(N)ncc1CC2,111%
15,COc1ccc2nc(-c3ccc(-n4cncc4-c4ccc(OC)c(N)c4)cc3)sc2c1,101%
16,COc1cc2c(c(OC)c1OC)CCc1cnoc1-2,106%
17,C=C(C)[C@H]1CC/C(C)=C/CC[C@]2(C)O[C@H]2CC/C(C=O)=C\C1O (some centres not stated),114%
18,Nc1nc(Cl)c2[nH]cnc2n1,117%
19,O=C(Nc1ncc([N+](=O)[O-])s1)c1cccc([N+](=O)[O-])c1,49.2%
20,Cc1ccc([N+](=O)[O-])cc1NC(=O)Nc1cccc(F)c1,120%
21,OC(CCC(O)(c1ccccc1)c1ccccc1)(c1ccccc1)c1ccccc1,75.1%
22,CCC(c1ccccc1)c1noc(CCN(CC)CC)n1 (configuration not stated),125%
23,O=C(Nc1ccc(Nc2ccncc2)cc1)c1ccc(Nc2ccnc3ccc([N+](=O)[O-])cc23)cc1[N+](=O)[O-],-5.48% (active)
24,CC12CCCCC1C(C(N)=O)C(=O)O2 (configuration not stated),110%
25,CCOC(=O)c1c2c(c(C)n1Cc1ccccc1)-c1nc(N)ncc1CC2,93.6%
26,Nc1ncc(-c2cnn(C3CCNCC3)c2)cc1-c1nc2cc(Cl)ccc2o1,-68.4% (active)
27,CCC(CCC(C)C1CCC2C3CC=C4CC(O)CCC4(C)C3CCC12C)C(C)C (configuration not stated) (tested in a mixture with another compound),87.3%
28,CCOC(=O)c1c(C)nc(C)c(C(=O)OCC)c1-c1cccnc1,122%
